# According to PubChem BioAssay (NCATS):
# Inconclusive results are not listed. Activity calls are given as the source filed them. The call rests on the fitted dose curve; in most records, active means well fitted inhibition curve with a large enough effect; inconclusive means small, poorly fitted or top-dose-only effect; inactive means flat fitted curve, though single readings scatter.
# Assay: qHTS to identify inhibitors of the type 1 interferon - major histocompatibility complex class I in skeletal muscle: primary screen against the NCATS Pharmaceutical Collection (AID 1347407)
# Details: human skeletal muscle cells, IFN-b-induced MHC-I HiBiT luminescence, 24 h; series mostly up to 45.9 µM; activity change, negative = inhibition: at the top concentration
# Source text: Assay Submitter (PI): Travis B. Kinder Ph.D. & James Inglese Ph.D.
# Assay Development and Screening Technology Laboratory (ADST)
# National Center for Advancing Translational Sciences (NCATS), Rockville, MD
# National Institute of Health (NIH), Bethesda, Maryland
# Idiopathic inflammatory myopathies, collectively referred to as myositis, are a group of rare autoimmune diseases characterized by skeletal muscle inflammation, weakness, and usually accompanied by systemic pathologies of the skin, lungs, or vasculature. Current immunosuppressive therapies and glucocorticoids are often not curative and are accompanied by harsh side effects, especially in children with juvenile myositis. We initiated a drug repurposing and development program to identify more targeted, less toxic therapeutics to treat myositis. Although its cause is not known, muscle from a subset of patients have an abundance of the inflammatory type 1 interferon (IFN) and a down-stream product major histocompatibility complex class I (MHC class I), which are both thought to contribute to damage and weakness. We conducted quantitative high throughput screening on 6,576 compounds (4,679 unique) through a series of cell-based assays to identify those that inhibit the IFN-stimulated expression of MHC class I in muscle precursor cells (myoblasts). The compound identification and evaluation strategy utilized a primary screen with reporter-tagged MHC class I in genome-engineered myoblasts, ATP content counter screen for viability, HLA-ABC immunofluorescence secondary screen, and HLA-B RT-qPCR tertiary screen.
# The primary screen utilized CRISPR/Cas9 genome-engineering of immortalized human myoblasts, C25cl48, where a pro-luminescent reporter HiBit was fused to the C-terminus of endogenous MHC class I allele HLA-B*08:01 (HLA-B HiBit myoblasts). HiBit is an 11 amino acid fragment of NanoLuc luminescent reporter (Promega Corporation), and when complexed to the larger LgBit fragment, the reconstituted enzyme produces light in the presence of furimazine substrate (Schwinn et al., 2018). Briefly, HLA-B HiBit myoblasts were plated into 1536-well plates, treated with 4.0 ng/ml human IFN-beta and 2,816 compounds from the NCATS Pharmaceutical Collection (NPC) that contains all drugs approved in the US, EU, and Japan (Huang et al., 2011) in an 8-point, 1:5 titration with a high final concentration of 46 uM. After 24 hrs of treatment, cells were assayed by Nano-Glo HiBiT Lytic Detection System (Promega) and luminescence measured by a ViewLux 1430 Ultra HTS (Perkin Elmer).
# Huang R, Southall N, Wang Y, Yasgar A, Shinn P, Jadhav A, Nguyen D-T, Austin CP. 2011. The NCGC pharmaceutical collection: a comprehensive resource of clinically approved drugs enabling repurposing and chemical genomics. Sci Transl Med 3:80ps16. doi:10.1126/scitranslmed.3001862
# Schwinn MK, Machleidt T, Zimmerman K, Eggers CT, Dixon AS, Hurst R, Hall MP, Encell LP, Binkowski BF, Wood K V. 2018. CRISPR-Mediated Tagging of Endogenous Proteins with a Luminescent Peptide. ACS Chem Biol 13:467-474. doi:10.1021/acschembio.7b00549
# PROTOCOL TABLE (as described by Inglese et al., 2007)
# SEQUENCE No. (e.g., 1, 2, 3, etc.); […] (e.g., Cells, Incubation, Reagent, etc.); VALUE; DESCRIPTION
# 1a; Cells; 5 uL; Use a Multidrop Combi (Thermo Scientific) to seed 350 cells/well into nine Greiner 1536 well white/solid bottom, high base, TC plates in 5 ul/well of iHSKM growth medium (GM) without dexamethasone into columns 1+2. Add metal lids with gas-exchange holes
# 1b; Cells; 5 uL; Use a Multidrop Combi (Thermo Scientific) to seed 350 cells/well into nine Greiner 1536 well white/solid bottom, high base, TC plates in 5 ul/well of iHSKM GM without dexamethasone + 4 ng/ml IFN-b into columns 3 - 48. Add metal lids with gas-exchange holes
# 2; Incubate; 1 hr; Incubate at 37 C, 5% CO2, 95% RH
# […]
# On the % scale 0 is the no-effect control and ±100 the full control effect; potency means the concentration at half of the fitted maximal effect.
SMILES,"activity change, negative = inhibition",Potency
CN1CCC(=C2c3ccccc3CC(=O)c3sccc32)CC1,-5.11% (inactive),–
Nc1c2c(nc3ccccc13)CCCC2,-10.2% (inactive),–
NC12CC3CC(CC(C3)C1)C2,2.46% (inactive),–
CN(C)CCCN1c2ccccc2CCc2ccc(Cl)cc21,-23.2% (inactive),–
Cc1cc(C(C)(C)C)cc(C)c1CC1=NCCN1,2.16% (inactive),–
COc1cc2c(c(OC)c1OC)-c1ccc(OC)c(=O)cc1[C@@H](NC(C)=O)CC2,-21.9% (inactive),–
Cc1ccccc1N1C(=O)c2cc(S(N)(=O)=O)c(Cl)cc2NC1C (stereo not given),4.59% (inactive),–
CCC1(C)CC(=O)NC1=O (stereo not given),0.199% (inactive),–
NCCCCCC(=O)O,-18.2% (inactive),–
CC1COc2c(N3CCN(C)CC3)c(F)cc3c(=O)c(C(=O)O)cn1c23 (stereo not given),2.72% (inactive),–
Cc1cn([C@H]2C=C[C@@H](CO)O2)c(=O)[nH]c1=O,5.92% (inactive),–
N[C@@H](Cc1c[nH]c2ccc(O)cc12)C(=O)O,22.4% (inactive),–
Nc1nnc(-c2cccc(Cl)c2Cl)c(N)n1,0.179% (inactive),–
CC(C(=O)O)c1cccc(C(=O)c2ccccc2)c1 (stereo not given),-7.82% (inactive),–
NC(CO)C(=O)NNCc1ccc(O)c(O)c1O (stereo not given),-18.8% (inactive),–
CCc1cccc2c3c([nH]c12)C(CC)(CC(=O)O)OCC3 (stereo not given),-8.98% (inactive),–
CC(COc1ccccc1)N(CCCl)Cc1ccccc1 (stereo not given),-2.64% (inactive),–
CC(CCc1ccc(O)cc1)NCCc1ccc(O)c(O)c1 (stereo not given),-7.8% (inactive),–
Cc1ccc(-c2cc(C(F)(F)F)nn2-c2ccc(S(N)(=O)=O)cc2)cc1,-20.4% (inactive),–
CN(C)C(=N)N=C(N)N,10.3% (inactive),–

SMILES,"activity change, negative = inhibition",Potency
Nc1ccn([C@H]2CC[C@@H](CO)O2)c(=O)n1,-4.84% (inactive),–
O=C(Nc1ccc([N+](=O)[O-])cc1Cl)c1cc(Cl)ccc1O,-4.5% [at 19 µM] (inactive),–
Nc1nc2c(ncn2COC(CO)CO)c(=O)[nH]1,-0.841% (inactive),–
COc1ccccc1OCCNCC(O)COc1cccc2[nH]c3ccccc3c12 (stereo not given),-26.9% (inactive),–
CN(C)c1nc(N(C)C)nc(N(C)C)n1,-7.33% (inactive),–
NCCc1cnc[nH]1,-3.34% (inactive),–
OCCN1CCN(CCCN2c3ccccc3Sc3ccc(C(F)(F)F)cc32)CC1,-26% (inactive),–
CCCNCC(O)COc1ccccc1C(=O)CCc1ccccc1 (stereo not given),-19.2% (inactive),–
CN1CCN2c3ccccc3Cc3ccccc3C2C1 (stereo not given),-4.08% (inactive),–
CC12CC3CC(C)(C1)CC(N)(C3)C2,-0.466% (inactive),–
CC(C)(Oc1ccc(C2CC2(Cl)Cl)cc1)C(=O)O (stereo not given),-2.34% (inactive),–
COC(=O)Nc1nc2ccc(C(=O)c3cccs3)cc2[nH]1,-26% (inactive),–
Clc1ccc2c(c1)C(N1CCNCC1)=Nc1ccccc1O2,-24.5% (inactive),–
COc1ccccc1N1CCN(CC(O)COc2cccc3ccccc23)CC1 (stereo not given),-14.8% (inactive),–
COc1ccccc1OCC(O)CN1CCN(CC(=O)Nc2c(C)cccc2C)CC1 (stereo not given),4.33% (inactive),–
CN(C)CCOC(c1ccccc1)c1ccccc1,-6.02% (inactive),–
CS(=O)(=O)Nc1ccc([N+](=O)[O-])cc1Oc1ccccc1,-11.7% (inactive),–
O=C1N(c2ccccc2)c2ccccc2C1(Cc1ccncc1)Cc1ccncc1,-7.8% (inactive),–
CCOC(=O)C(C)(C)Oc1ccc(Cl)cc1,7.37% (inactive),–
O=C1c2c(O)ccc(O)c2C(=O)c2c(NCCNCCO)ccc(NCCNCCO)c21,–,11.8 µM (active)
